According to PubChem BioAssay (NCATS):
Records with an inconclusive call do not appear. Unless noted, the call rests on the fitted dose curve; in most records, active means well fitted curve in either direction with a large enough effect (not every such curve was filed as active); inconclusive means small, poorly fitted or top-dose-only effect, or another doubt; inactive means flat fitted curve, though single readings scatter.

Assays:
[1] = AP1 Signaling Pathway (AID 357); details: ME-180 AP-1-bla reporter, EGF-induced, beta-lactamase ratio, 5 h; at 17.2 µM (top of the series) unless noted;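 further: ME-180 reporter cells stimulated with EGF at its EC50 level; on the % scale 0 is the no-effect control and ±100 the full control effect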
Outline: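 Beta-lactamase reporter under AP-1 response element, ME-180 background. Stimulus: EC50 EGF. Compound exposure 5 h, 37 °C. Detection: CCF4, 2.5 h RT, 460/530 nm. Values: AC50 from titration.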

[2] = NFAT Signaling Pathway (AID 444); details: Jurkat NFAT-bla M1, carbachol, beta-lactamase ratio, 5 h; at 17.2 µM (top of the series) unless noted;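 further: carbachol stimulus at about its EC50 of 1 µM final; on the % scale 0 is the no-effect control and ±100 the full control effect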
Outline: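 Read-out: CCF4 FRET ratio (460 nm/530 nm) after 1 h RT dye loading, used for %activity and AC50 from titration series. Cells: Jurkat NFAT-β-lactamase/M1 line, treated with compound plus 1 uM carbachol for 5 h, 37 °C.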

[3] = Stat Signaling Pathway (AID 446); details: ME-180 (cervical carcinoma) SIE beta-lactamase reporter, IL-6 stimulated, 5 h; at 17.2 µM (top of the series) unless noted;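 further: ME-180 cervical cancer cells given 40 pM IL-6 alongside compound; SIE-controlled beta-lactamase reporter measured as 460/530 nm FRET emission ratio; on the % scale 0 is the no-effect control and ±100 the full control effect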
Outline: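 Overnight-plated ME-180 cells bearing a STAT Inducible Element beta-lactamase reporter; 5 h co-exposure to compound and 40 pM IL-6; values normalized to 300 pM IL-6 and 125 nM JAK inhibitor controls.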

[4] = molecular target: Glucocorticoid receptor (Homo sapiens) (UniProt P04150); test: GR-GFP Redistribution (AID 450;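 active means compounds whose dose series gives a full or clear partial fitted curve of increased nuclear translocation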; further: potency means the concentration at half of the fitted maximal effect)
Glucocorticoid receptor (Homo sapiens), sequence (P04150 whole entry, looked up): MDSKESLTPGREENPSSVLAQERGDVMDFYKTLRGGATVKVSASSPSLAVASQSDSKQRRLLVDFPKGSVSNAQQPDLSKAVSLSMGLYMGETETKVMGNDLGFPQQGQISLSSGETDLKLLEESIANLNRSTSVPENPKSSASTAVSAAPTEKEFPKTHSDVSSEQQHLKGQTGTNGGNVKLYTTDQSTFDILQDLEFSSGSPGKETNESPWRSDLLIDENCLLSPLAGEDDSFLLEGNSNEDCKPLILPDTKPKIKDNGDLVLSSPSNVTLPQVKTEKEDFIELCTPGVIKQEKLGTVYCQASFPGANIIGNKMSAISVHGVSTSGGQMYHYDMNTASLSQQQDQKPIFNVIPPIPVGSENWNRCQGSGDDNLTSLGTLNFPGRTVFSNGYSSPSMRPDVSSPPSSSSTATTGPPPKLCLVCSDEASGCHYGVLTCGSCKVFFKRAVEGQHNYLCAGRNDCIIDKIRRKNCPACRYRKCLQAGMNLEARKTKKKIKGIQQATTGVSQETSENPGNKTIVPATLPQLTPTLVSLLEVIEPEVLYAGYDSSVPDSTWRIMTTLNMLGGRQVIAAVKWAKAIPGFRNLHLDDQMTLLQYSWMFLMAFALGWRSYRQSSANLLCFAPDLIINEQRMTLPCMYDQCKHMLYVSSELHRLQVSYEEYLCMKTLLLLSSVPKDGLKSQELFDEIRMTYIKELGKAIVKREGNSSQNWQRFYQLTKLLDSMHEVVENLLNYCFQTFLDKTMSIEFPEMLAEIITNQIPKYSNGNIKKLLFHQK

O=C(N(c1ccccc1)c1ccccc1)n1ccnc1
inactive: activity change, negative = inhibition [1] 7.1% | activity change, negative = inhibition [2] 10.9% | activity, negative = inhibition [3] 0.426% | Potency [4] > 20.6 µM

CCc1cc(=O)oc2cc(C)c(CN3CCCC3)c(O)c12
inactive: activity change, negative = inhibition [1] -8.92% | activity change, negative = inhibition [2] -9.64% | activity, negative = inhibition [3] -10.7% | Potency [4] > 20.6 µM

CC1(C)Cc2c(c(-c3ccccc3Cl)[nH]c(=O)c2C#N)CO1
inactive: activity change, negative = inhibition [1] 13% | activity change, negative = inhibition [2] -5.06% | activity, negative = inhibition [3] 2.62% | Potency [4] > 20.6 µM

CC(=O)NCC(=O)OCN1C(=O)c2ccccc2C1=O
inactive: activity change, negative = inhibition [1] 10.5% | activity change, negative = inhibition [2] -1.05% | activity, negative = inhibition [3] 0.512% | Potency [4] > 20.6 µM

CCOC(=O)CSc1nc(N(C)C)nc(N(C)C#N)n1
inactive: activity change, negative = inhibition [1] 4.52% | activity change, negative = inhibition [2] -3.44% | activity, negative = inhibition [3] -0.469% | Potency [4] > 20.6 µM

CN1CCN(Cc2c(O)c(Cl)cc3c(-c4ccccc4)cc(=O)oc23)CC1
inactive: activity change, negative = inhibition [1] -17.1% | activity change, negative = inhibition [2] -1.47% | activity, negative = inhibition [3] -7.42% | Potency [4] > 20.6 µM

C=CCN(C(=O)CCC(=O)O)C1CC(=O)N(c2ccc(OC)cc2)C1=O (configuration not stated)
inactive: activity change, negative = inhibition [1] 6.46% | activity change, negative = inhibition [2] -8.7% | activity, negative = inhibition [3] 5.71% | Potency [4] > 20.6 µM

CCOc1nc(-c2ccncc2)nc2ccccc12
inactive: activity change, negative = inhibition [1] -12% | activity change, negative = inhibition [2] 2.73% | activity, negative = inhibition [3] -6.2% | Potency [4] > 20.6 µM

O=C(c1cccc2ccccc12)N1CCC(N2CCN(c3ccccc3)CC2)CC1
inactive: activity change, negative = inhibition [1] -7.39% | activity change, negative = inhibition [2] -0.0782% | activity, negative = inhibition [3] -1.11% | Potency [4] > 20.6 µM

Cc1csc2nc(CSc3nc4ccccc4o3)cn12
inactive: activity change, negative = inhibition [1] -11.6% | activity change, negative = inhibition [2] -1.77% | activity, negative = inhibition [3] 4.59% | Potency [4] > 20.6 µM

CC1(C)Cc2c(sc3c2C(=O)N(c2ccccc2)C2=NCCCN23)CO1
inactive: activity change, negative = inhibition [1] 9.3% | activity change, negative = inhibition [2] -14.6% | activity, negative = inhibition [3] 5.74% | Potency [4] > 20.6 µM

Nc1ccc2cn[nH]c2c1
inactive: activity change, negative = inhibition [1] 4.71% | activity change, negative = inhibition [2] 2.08% | activity, negative = inhibition [3] 6.7% | Potency [4] > 20.6 µM

Cc1nc(SCC(=O)Nc2ccc3c(c2)OCO3)c(C#N)c2c1CCCC2
inactive: activity change, negative = inhibition [1] -14.5% | activity change, negative = inhibition [2] -1.28% | activity, negative = inhibition [3] -15.4% | Potency [4] > 20.6 µM

CC12CN3CC(=O)N4CC5(C)CN(CC(C)(C4)C5=O)C(=O)CN(C1)CC(C)(C3)C2=O
inactive: activity change, negative = inhibition [1] -1.13% | activity change, negative = inhibition [2] 2.81% | activity, negative = inhibition [3] 0.401% | Potency [4] > 20.6 µM

c1csc(-c2nn3c(C4CCCCC4)nnc3s2)c1
inactive: activity change, negative = inhibition [1] -6.89% | activity change, negative = inhibition [2] -19.6% | activity, negative = inhibition [3] 20.7% | Potency [4] > 20.6 µM

CCCOc1ccc(/C(O)=C2/C(=O)C(=O)N(CCN(C)C)C2c2ccncc2)cc1 (configuration not stated)
inactive: activity change, negative = inhibition [1] -5.87% | activity change, negative = inhibition [2] 4.76% | activity, negative = inhibition [3] 5.47% | Potency [4] > 20.6 µM

CC(=O)Nc1cccc(NC(=O)CSc2nc(C)c(C)c(C)c2C#N)c1
inactive: activity change, negative = inhibition [1] -13.8% | activity change, negative = inhibition [2] 8.76% | activity, negative = inhibition [3] -4.2% | Potency [4] > 20.6 µM

Cc1nc2ccccc2cc1O
inactive: activity change, negative = inhibition [1] 13.6% | activity change, negative = inhibition [2] 7.71% | activity, negative = inhibition [3] 5.42% | Potency [4] > 20.6 µM

Cc1cc(C)n2c3c(c(C#N)c2n1)CC(C)(C)OC3
inactive: activity change, negative = inhibition [1] 5.4% | activity change, negative = inhibition [2] -2.38% | activity, negative = inhibition [3] -0.114% | Potency [4] > 20.6 µM

CCn1c(SCC(=O)NC2CCCCC2C)nnc1-c1ccc(OC)cc1 (configuration not stated)
inactive: activity change, negative = inhibition [1] -8.83% | activity change, negative = inhibition [2] 19.9% | activity, negative = inhibition [3] -7.61% | Potency [4] > 20.6 µM

Cc1cc(C)nc(NC2=NCC(=O)N2c2ccccc2)n1
inactive: activity change, negative = inhibition [1] 13.1% | activity change, negative = inhibition [2] -8.71% | activity, negative = inhibition [3] 9% | Potency [4] > 20.6 µM

COc1ccc(C(O)C(CN2CCOCC2)c2ccccc2)cc1 (configuration not stated)
inactive: activity change, negative = inhibition [1] -1.55% | activity change, negative = inhibition [2] 7.08% | activity, negative = inhibition [3] 8.61% | Potency [4] > 20.6 µM

CCOC(=O)c1c(C(F)(F)C(F)(F)C(F)(F)C(F)(F)F)n[nH]c1C
inactive: activity change, negative = inhibition [1] 4.08% | activity change, negative = inhibition [2] -9.51% | activity, negative = inhibition [3] -8.59% | Potency [4] > 20.6 µM

CCOC(=O)C1=C(C)NC(=O)NC1c1ccc2c(c1)OCO2 (configuration not stated)
inactive: activity change, negative = inhibition [1] -4.59% | activity change, negative = inhibition [2] -26.9% | activity, negative = inhibition [3] -3.46% | Potency [4] > 20.6 µM

CCCCCC(=O)N1CC2(C)CN(C(=O)CCCCC)CC(C)(C1)C2=O
inactive: activity change, negative = inhibition [1] 4.08% | activity change, negative = inhibition [2] -13.6% | activity, negative = inhibition [3] 5.3% | Potency [4] > 20.6 µM

COc1ccc(C2C(C#N)=C(N)Oc3cc(C)n(CCN4CCOCC4)c(=O)c32)cc1OC (configuration not stated)
inactive: activity change, negative = inhibition [1] 0.457% | activity change, negative = inhibition [2] 24.9% | activity, negative = inhibition [3] 6.24% | Potency [4] > 20.6 µM

O=C(NCCCn1ccnc1)c1cccnc1
inactive: activity change, negative = inhibition [1] 14.4% | activity change, negative = inhibition [2] -7.91% | activity, negative = inhibition [3] 6.38% | Potency [4] > 20.6 µM

CC(NC(=O)NC(N)=O)(C(F)(F)F)C(F)(F)F
inactive: activity change, negative = inhibition [1] 0.637% | activity change, negative = inhibition [2] -0.043% | activity, negative = inhibition [3] -1.84% | Potency [4] > 20.6 µM
